Active and inactive are the calls of the source. The calls were made as follows: active = hit-call score of the fitted dose curve at least 0.9, where 1 is the maximum; inactive = score below 0.9.
Experiments:
[1] = read-out: Monokine induced gamma interferon (MIG), CXCL9 (gene 4283); assay: BSK_hDFCGF_MIG: BioMAP Diversity Plus: hDFCGF Assay for Monokine induced gamma interferon (MIG) Biomarker Activity (AID 2283063); conditions: primary human foreskin fibroblasts; actives raise or lower the signal
Procedure, shortened: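 MIG signal, determined by ELISA, reflects 24 h chemical exposure of human skin primary fibroblasts. DMSO serves as negative control and baseline.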

[2] = read-out: Matrix Metallopeptidase 1 (MMP1), MMP1 (gene 4312); assay: BSK_hDFCGF_MMP1: BioMAP Diversity Plus: hDFCGF Assay for Matrix Metallopeptidase 1 (MMP1) Biomarker Activity (AID 2283064); conditions: primary human foreskin fibroblasts; actives raise or lower the signal
Procedure, shortened: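 Primary human foreskin fibroblasts in the hDFCGF system were dosed with test chemical, and MMP1 was measured by ELISA 24 h later. Values come from bidirectional curve fitting against the DMSO baseline.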

[3] = read-out: Vascular cell adhesion molecule 1 (VCAM1), VCAM1 (gene 7412); assay: BSK_hDFCGF_VCAM1: BioMAP Diversity Plus: hDFCGF Assay for Vascular cell adhesion molecule 1 (VCAM1) Biomarker Activity (AID 2283065); conditions: primary human foreskin fibroblasts; actives raise or lower the signal
Procedure, shortened: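 Cells are dosed, cultured for 24 h, then VCAM-1 is quantified by ELISA; signal increases and decreases are both fitted relative to DMSO.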

[4] = read-out: Plasminogen activator inhibitor-1 (PAI1), SERPINE1 (gene 5054); assay: BSK_hDFCGF_PAI1: BioMAP Diversity Plus: hDFCGF Assay for Plasminogen activator inhibitor-1 (PAI1) Biomarker Activity (AID 2283066); conditions: primary human foreskin fibroblasts; actives raise or lower the signal
Procedure, shortened: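 Human foreskin fibroblasts in the hDFCGF system were dosed with compound for 24 h; PAI-1 was quantified by ELISA. Bidirectional curve fitting used DMSO as negative control and baseline.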

[5] = read-out: Intercellular Adhesion Molecule 1 (ICAM1), ICAM1 (gene 3383); assay: BSK_KF3CT_ICAM1: BioMAP Diversity Plus: KF3CT Assay for Intercellular Adhesion Molecule 1 (ICAM1) Biomarker Activity (AID 2283067); conditions: primary human keratinocytes with fibroblasts; actives raise or lower the signal
Procedure, shortened: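 Dose the keratinocyte/fibroblast co-culture, wait 24 h, measure ICAM-1 by ELISA, then fit increases or decreases against DMSO. Cytotoxicity is checked in parallel cultures by SRB total-protein staining.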

[6] = read-out: Interferon-gamma inducible Protein 10 (IP10), CXCL10 (gene 3627); assay: BSK_KF3CT_IP10: BioMAP Diversity Plus: KF3CT Assay for Interferon-gamma inducible Protein 10 (IP10) Biomarker Activity (AID 2283068); conditions: primary human keratinocytes with fibroblasts; actives raise or lower the signal
Procedure, shortened: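 In a primary skin co-culture of keratinocytes and fibroblasts, IP-10 is quantified by ELISA at 24 h after dosing. SRB staining of parallel wells monitors overt toxicity. Curves are fitted both directions against DMSO.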

[7] = BSK_KF3CT_SRB: Viability Assessment in the BioMAP Diversity Plus: KF3CT Assay (AID 2283069); conditions: primary human keratinocytes with fibroblasts
Procedure, shortened: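 Human primary keratinocyte plus foreskin fibroblast co-culture exposed to chemicals for 24 h. Total protein measured by 0.1% sulforhodamine B staining after 10% TCA fixation, read at 560 nm; bidirectional fitting versus DMSO baseline.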

[8] = read-out: Interleukin-1 alpha (IL1a), IL1A (gene 3552); assay: BSK_KF3CT_IL1a: BioMAP Diversity Plus: KF3CT Assay for Interleukin-1 alpha (IL1a) Biomarker Activity (AID 2283070); conditions: primary human keratinocytes with fibroblasts; actives raise or lower the signal
Procedure, shortened: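 Human keratinocyte plus foreskin fibroblast primary co-culture, sampled 24 h after chemical dosing. IL-1a measured by ELISA; responses fitted bidirectionally against DMSO baseline (negative control), so gain or loss of signal both count.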

[9] = read-out: TIMP metallopeptidase inhibitor 2 (TIMP2), TIMP2 (gene 7077); assay: BSK_KF3CT_TIMP2: BioMAP Diversity Plus: KF3CT Assay for TIMP metallopeptidase inhibitor 2 (TIMP2) Biomarker Activity (AID 2283071); conditions: primary human keratinocytes with fibroblasts; actives raise or lower the signal
Procedure, shortened: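 Human primary keratinocyte/foreskin fibroblast co-culture dosed with chemical and sampled at 24 h. TIMP-2 levels quantified by ELISA; bidirectional fitting against DMSO negative control as baseline.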

[10] = read-out: C-C motif chemokine 2 (Homo sapiens) (UniProt P13500); assay: BSK_KF3CT_MCP1: BioMAP Diversity Plus: KF3CT Assay for Monocyte Chemoattractant Protein 1 (MCP1/CCL2) Biomarker Activity (AID 2283073); conditions: primary human keratinocytes with fibroblasts; actives raise or lower the signal
Procedure, shortened: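 Keratinocytes and foreskin fibroblasts were co-cultured, dosed with chemical, and sampled 24 h later. MCP-1 was quantified by ELISA, and the endpoint was analyzed with bidirectional fitting using DMSO as negative control.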

[11] = read-out: Matrix Metallopeptidase 9 (MMP9), MMP9 (gene 4318); assay: BSK_KF3CT_MMP9: BioMAP Diversity Plus: KF3CT Assay for Matrix Metallopeptidase 9 (MMP9) Biomarker Activity (AID 2283074); conditions: primary human keratinocytes with fibroblasts; actives raise or lower the signal
Procedure, shortened: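 Keratinocyte plus foreskin fibroblast human primary skin co-culture was dosed with chemical and MMP-9 was quantified by ELISA 24 h later. Bidirectional curve fitting used DMSO as negative control and activity baseline.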

[12] = read-out: urokinase plasminogen activator (uPA), PLAU (gene 5328); assay: BSK_KF3CT_uPA: BioMAP Diversity Plus: KF3CT Assay for urokinase plasminogen activator (uPA) Biomarker Activity (AID 2283075); conditions: primary human keratinocytes with fibroblasts; actives raise or lower the signal
Procedure, shortened: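 Human keratinocyte plus foreskin fibroblast primary co-culture exposed to chemical for 24 h. uPA levels were quantified by ELISA, and activity was fitted bidirectionally against a DMSO negative-control baseline.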

CD40, CD40 (gene 958) = assay: BSK_LPS_CD40: BioMAP Diversity Plus: LPS Assay for CD40 Biomarker Activity (AID 2283076); conditions: primary human HUVEC with PBMC; actives raise or lower the signal
Procedure, shortened: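 CD40 signal, measured by ELISA, is fitted in both directions relative to DMSO vehicle. The system is an LPS-driven human vascular primary co-culture of endothelial cells and PBMC, sampled 24 h after compound addition.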

[13] = read-out: E-selectin (Homo sapiens) (UniProt P16581); assay: BSK_LPS_Eselectin: BioMAP Diversity Plus: LPS Assay for Eselectin Biomarker Activity (AID 2283077); conditions: primary human HUVEC with PBMC; actives raise or lower the signal
Procedure, shortened: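 Signal of E-selectin, detected by ELISA, served as the endpoint; cells were umbilical vein endothelium with PBMC, read 24 h after treatment. DMSO defined baseline, and both increases and decreases were fitted.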

[14] = read-out: Interleukin-8 (IL8), CXCL8 (gene 3576); assay: BSK_LPS_IL8: BioMAP Diversity Plus: LPS Assay for Interleukin-8 (IL8) Biomarker Activity (AID 2283078); conditions: primary human HUVEC with PBMC; actives raise or lower the signal
Procedure, shortened: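 Endothelial cells and PBMC from human donors are co-cultured, treated with chemicals and LPS, then assayed for IL-8 by ELISA after 24 h. Parallel SRB staining (0.1% SRB after 10% TCA fixation, 560 nm) flags cytotoxicity.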

[15] = BSK_LPS_SRB: Viability Assessment in the BioMAP Diversity Plus: LPS Assay (AID 2283079); conditions: primary human HUVEC with PBMC;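 also: total protein by sulforhodamine B absorbance as a cytotoxicity measure; measured one day after compound addition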
Procedure, shortened: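 Overt cytotoxicity was gauged by sulforhodamine B total-protein staining in a primary human vascular endothelial and mononuclear cell co-culture 24 h post-dosing. Activity was fitted in both directions relative to DMSO.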

[16] = read-out: Interleukin-1 alpha (IL1a), IL1A (gene 3552); assay: BSK_LPS_IL1a: BioMAP Diversity Plus: LPS Assay for Interleukin-1 alpha (IL1a) Biomarker Activity (AID 2283080); conditions: primary human HUVEC with PBMC; actives raise or lower the signal
Procedure, shortened: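 Measured: IL-1 alpha via ELISA at 24 h in LPS-activated human umbilical vein endothelium–PBMC co-culture. Baseline: DMSO, bidirectional fitting.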

[17] = read-out: Monocyte Chemoattractant Protein-1 (MCP1), CCL2 (gene 6347); assay: BSK_LPS_MCP1: BioMAP Diversity Plus: LPS Assay for Monocyte Chemoattractant Protein-1 (MCP1) Biomarker Activity (AID 2283081); conditions: primary human HUVEC with PBMC; actives raise or lower the signal
Procedure, shortened: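 LPS-stimulated HUVEC/PBMC co-culture; chemical, 24 h; MCP-1 by ELISA; bidirectional fit vs DMSO; cytotoxicity via SRB (0.1% stain, 10% TCA fix, 560 nm) in parallel wells.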

[18] = BSK_LPS_PGE2: BioMAP Diversity Plus: LPS Assay for Prostaglandin E2 (PGE2) Biomarker Activity (AID 2283082); conditions: primary human HUVEC with PBMC; actives raise or lower the signal
Procedure, shortened: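 HUVEC plus PBMC co-culture stimulated with LPS; secreted PGE2 quantified by ELISA 24 h after chemical dosing. Activity fitted bidirectionally against DMSO as negative control and baseline; parallel SRB total-protein staining served as cytotoxicity check.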

Measured: outcome

Chain of E-selectin (Homo sapiens) (P16581 whole entry, looked up): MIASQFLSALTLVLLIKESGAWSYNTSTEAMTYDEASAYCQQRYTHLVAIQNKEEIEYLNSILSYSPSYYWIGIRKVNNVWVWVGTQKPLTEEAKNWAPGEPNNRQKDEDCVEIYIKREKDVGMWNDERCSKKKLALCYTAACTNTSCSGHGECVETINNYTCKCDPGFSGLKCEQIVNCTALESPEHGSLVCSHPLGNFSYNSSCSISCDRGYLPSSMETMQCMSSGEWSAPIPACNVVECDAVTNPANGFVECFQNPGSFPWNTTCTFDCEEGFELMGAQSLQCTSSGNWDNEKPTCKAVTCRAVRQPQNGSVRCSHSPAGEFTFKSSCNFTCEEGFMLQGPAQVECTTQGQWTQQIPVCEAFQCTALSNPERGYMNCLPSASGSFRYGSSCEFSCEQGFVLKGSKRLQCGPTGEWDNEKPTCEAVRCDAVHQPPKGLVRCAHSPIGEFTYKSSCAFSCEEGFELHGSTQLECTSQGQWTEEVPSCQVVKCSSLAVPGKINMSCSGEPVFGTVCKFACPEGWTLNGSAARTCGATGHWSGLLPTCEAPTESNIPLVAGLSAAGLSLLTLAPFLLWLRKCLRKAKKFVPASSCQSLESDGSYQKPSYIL

CCCCCOC(C)=O
inactive: [1] | [2] | [3] | [4] | [5] | [6] | [7] | [8] | [9] | [10] | [11] | [12] | CD40, CD40 (gene 958) | [13] | [14] | [15] | [16] | [17] | [18]

CC(=O)c1ccccc1
inactive: [1] | [2] | [3] | [4] | [5] | [6] | [7] | [8] | [9] | [10] | [11] | [12] | CD40, CD40 (gene 958) | [13] | [14] | [15] | [16] | [17] | [18]

CCCCCCCCCC
inactive: [1] | [2] | [3] | [4] | [5] | [6] | [7] | [8] | [9] | [10] | [11] | [12] | CD40, CD40 (gene 958) | [13] | [14] | [15] | [16] | [17] | [18]

Nc1ccn([C@@H]2O[C@H](CO)[C@@H](O)[C@@H]2O)c(=O)n1
inactive: [1] | [2] | [3] | [4] | [5] | [6] | [7] | [8] | [9] | [10] | [11] | [12] | CD40, CD40 (gene 958) | [13] | [14] | [15] | [16] | [17] | [18]

Reference: PubChem BioAssay (EPA / NIEHS)
